# Assay outcomes as filed in PubChem.
# HT1080-NT tox – kills 2HG-producing HT-1080-NT fibrosarcoma cells | 360,000 compounds, 1.6% hits | HT-1080-NT fibrosarcoma viability, CellTiter-Glo ATP luminescence, 48 h | AID 686970 | Potency, µM (top dose mostly 46.1 µM), inactives show at the top dose activity, negative = less viability, actives largely listed as cytotoxic;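 note: NT is the 2HG producing partner of a matched IDH1 knockdown line; 0% = DMSO-treated cells and -100% = media-only wells without cells; nearly all actives have a fitted effect of over 55% in size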
#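 HT-1080-NT; 750 cells/well; 5% FBS RPMI; 48 h compound, 37 degrees C; CellTiter-Glo luminescence; curve fitting and curve-class assignment.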
# HT1080 IDH1KD tx – toxicity to HT-1080 IDH1 knockdown cells (counter line); 360,000 compounds, 2% hits; HT-1080 IDH1 knockdown viability, ATP luminescence, 48 h; AID 686971; Potency, µM (series often up to 46.1 µM), without a hit: at the top dose activity, negative = toxicity, usual class: cytotoxic;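 note: 0% = DMSO wells and -100% = cell-free medium wells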
#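 CellTiter-Glo luminescence after 48 h compound exposure at 37 degrees C of IDH1-knockdown HT-1080 cells in 5% FBS RPMI. %Activity scaled between DMSO wells and cell-free media wells, with curves fitted and assigned curve classes.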
# KB-3-1 tox – KB-3-1 parental cell cytotoxicity; KB-3-1 viability, CellTiter-Glo ATP luminescence, 72 h; Potency, µM (highest dose often 46.1 µM), usual class: cytotoxic; 400,000 compounds, 1.4% hits; note: % is set by controls: 0 for no effect and ±100 for the full control effect; nearly all actives have a fitted effect of over 60% in size
#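 Parental KB-3-1 adenocarcinoma cells in phenol-red-free DMEM with 10% FBS were pin-treated with compounds at several concentrations, incubated 72 h at 37 °C, and viability read by CellTiter-Glo luminescence; concentration-effect curves were fitted after normalization.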
# MCF10A rereplic – induces DNA re-replication in MCF 10a normal breast cells. MCF 10A DNA re-replication, Hoechst nuclear intensity, 48 h. Potency, µM (top dose mostly 46.1 µM), for inactives: at the highest dose activity, positive = re-replication, hits mostly activators. 350,000 compounds, 2.9% hits. AID 624296; note: % of control where 0% means no effect; nearly all actives have a fitted effect of over 50% in size
# SW480 rerep – induces DNA re-replication in SW480 colon adenocarcinoma cells; SW480 DNA re-replication, Hoechst DNA content imaging, 48 h; Potency, µM (series often up to 46.1 µM), for the others: at the highest dose re-replication activation, most hits filed as activators; 340,000 compounds, 1.8% hits; note: % of control where 0% means no effect; nearly all actives have a fitted effect of over 55% in size
#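 Hoechst fluorescence of nuclei (405 nm excitation, 500-530 nm emission) measured by plate-scanning imager after 48 hr compound exposure at 37 C; re-replication scored as increased number of nuclei with elevated intensity.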
# KB-V1 MDR tox – KB-V1 MDR subline cytotoxicity; KB-V1 MDR cells viability, CellTiter-Glo, 72 h; 400,000 compounds, 3.4% hits; Potency, µM (top dose mostly 46.1 µM), usual class: cytotoxic; note: % is set by controls: 0 for no effect and ±100 for the full control effect; nearly all actives have a fitted effect of over 60% in size
#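 Luminescent ATP read-out (CellTiter-Glo, 10 min) measures survival of drug-selected KB-V1 MDR cells after 72 h, 37 degrees C compound exposure. Medium: phenol-red-free DMEM, 10% FBS. Values from fitted concentration-response curves.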
# An asterisk follows results filed as active; i = inactive; ? = inconclusive; . = no result shown; [ ] = another dose, or the depositor's remark. Compounds with a hit are over-represented: about 7.9% of the library has one in this group of screens. Calls come from the whole dose curve; as a rule, active = well fitted curve in the direction sought with a large enough effect; inconclusive = small, poorly fitted or top-dose-only effect, or another doubt; inactive = no such curve, though single readings can be large; an effect the other way counts as inactive or inconclusive. Potency is the fitted concentration of half-maximal effect.
SMILES,HT1080-NT tox,HT1080 IDH1KD tx,KB-3-1 tox,MCF10A rereplic,SW480 rerep,KB-V1 MDR tox
O=C(Cc1cn(Cc2cccc(Cl)c2)c2ccccc12)N1CCCCCC1,-10%,-5%,?,?,-65%,4.6µM*
CCn1nc(C)c(CNC(=O)c2cc(COc3ccc(F)cc3Cl)on2)c1C,9.2µM*,-2%,?,12%,0%,?
COc1ccc(Cl)cc1NC(=O)N1CCN(c2ccccc2OC)CC1,-5%,-13%,i,-2%,17%,i
COc1ccc(C(=O)C[n+]2ccc(N(C)C)cc2)cc1,-9%,?,5.2µM*,?,?,i
O=C(CCl)Nc1cccc(-c2cnc3ccccc3n2)c1,?,?,10µM*,?,12µM*,13µM*
CCCCOCCCNC(=O)C[C@@H]1C[C@@]2(C(=O)OC)CC(C)(C)CC=C2N(Cc2ccco2)C1=O,-1%,-3%,i,.,.,i
CNC(=O)Nc1cc(C)nn1C,1%,8%,i,-5%,23µM*,i
COC(=O)c1c(NC(=O)c2ccc(N(C)S(=O)(=O)c3ccc(C)cc3)cc2)sc2c1CCCC2,1%,17%,i,5.8µM*,?,i
FC(F)(F)c1nc2ccccc2n2c(-c3c(Cl)cccc3Cl)nnc12,-9%,-5%,?,17%,3%,i
COC(=O)/C=C1\OC(C2CC2)c2ccccc21 (centres undefined),7%,9%,i,.,.,i
Clc1ccc(Nc2ncnc3ccc(Br)cc23)cc1,?,?,i,?,0%,10µM*
Cc1ccccc1-c1nc(CN2CCC(C(=O)NCCCN3CCCC(C)C3)CC2)c(C)o1 (centres undefined),18µM*,9.2µM*,i,7%,21µM*,i
COc1ccc(Cl)cc1Nc1nc2ccc(C(=O)c3ccccc3)cc2n2cnnc12,.,.,i,.,.,i
Cn1c2c(c(=O)n(C)c1=O)C(C(F)(F)F)(C(F)(F)F)N=C(C1CCCCC1)N2,-27%,-20%,i,?,-2%,?
Cc1ccc(CNC(=O)COCc2cc(-c3ccc4c(c3)OCO4)on2)cc1,.,.,i,.,.,i
COC(=O)c1cc2c(=O)n3ccccc3nc2n(Cc2cccnc2)c1=N,2%,9%,i,?,?,i
Cc1ccccc1NS(=O)(=O)c1ccc(N2CCCC2=O)cc1,12µM*,9.2µM*,5.2µM*,12µM*,3.7µM*,2.6µM*
O=C(CC(O)(c1ccccc1)C(F)(F)C(F)F)c1cccs1 (centres undefined),-4%,5%,i,1%,-21%,i
COc1nc(OC)nc(N2CCC(C(=O)NCc3cccs3)CC2)n1,-8%,-11%,i,-2%,-16%,18µM*
O=C(c1ccccc1)c1ccc2nc(Nc3ccccc3Cl)c3nncn3c2c1,.,.,i,.,.,i
CCCCCn1c(CN2CCN(c3ccc(OC)cc3)CC2)nc2c1c(=O)[nH]c(=O)n2C,.,.,i,.,.,i
CCCCCCc1cc2cc(-c3nnc(-c4cc(OC)c(OC)c(OC)c4)o3)c(=O)oc2cc1O,-2%,-9%,?,0.52µM*,8.2µM*,?
COc1ccc(NC(=O)CCSc2nc(C)cs2)cc1,21%,0%,i,?,-2%,i
COc1cc(OC)c2c(-c3cccc(-c4ccc(C#N)cc4)c3)cc(=O)oc2c1,?,-19%,i,?,?,?
Cc1ccc(SCc2cc(=O)[nH]c(Nc3nc(C)c4ccccc4n3)n2)cc1,-19%,-13%,i,8%,-5%,9.2µM*
SMILES,HT1080-NT tox,HT1080 IDH1KD tx,KB-3-1 tox,MCF10A rereplic,SW480 rerep,KB-V1 MDR tox
O=C(/C(=C/c1ccccc1Cl)c1ccccc1)N1CCOCC1,-1%,-5%,i,15%,0%,23µM*
CC(C)C[C@@H](CN1CCC[C@@H]1CN1C(=S)NC[C@@H]1Cc1ccc(O)cc1)N1C[C@H](Cc2ccccc2)N(CCc2ccccc2)C1=S,-14%,-19%,?,.,.,i
Cc1cccc(C)c1OCC(=O)N/N=C/c1ccc2c(c1)OCO2,15µM*,?,?,5.8µM*,?,5.2µM*
COc1cc(CCC(=O)Nc2cccc(S(=O)(=O)N(C)C)c2)cc(OC)c1OC,7%,8%,i,-2%,?,21µM*
CCCn1c(N)c(C(=O)CSc2ncc(C(F)(F)F)cc2Cl)c(=O)[nH]c1=O,-16%,-1%,i,16µM*,22%,?
O=C(NC1CC1)c1cccc(NC(=O)c2cnn(-c3ccccc3)n2)c1,3%,7%,i,3%,-7%,15µM*
COc1ccc(CNC(=O)CCCCCNC(=O)N2CCn3c2nc2ccccc23)cc1,-1%,7%,i,-3%,2%,i
CCOC(=O)c1ccc(NC(=O)C(CC)Sc2nc3ccncc3[nH]2)cc1 (centres undefined),.,.,i,.,.,i
COc1ccc(C)cc1S(=O)(=O)N1CCCC(C(=O)NCc2ccccn2)C1 (centres undefined),2%,-8%,i,5%,2%,?
CC(=O)Nc1ccc(S(=O)(=O)N2CC3(C)CC2CC(C)(C)C3)cc1 (centres undefined),-1%,-17%,i,-1%,30%,i
CCN(CC(=O)Nc1ccc2c(c1)OCCO2)S(=O)(=O)c1cccs1,5%,15%,i,16µM*,-2%,i
COc1ccc(-c2nnc(SC(C)C(=O)O)o2)cc1 (centres undefined),.,.,i,.,.,i
COC(=O)[C@@]12C[C@@H](CC(=O)NCc3cccc4ccccc34)C(=O)N(Cc3ccco3)C1=CCC(C)(C)C2,?,?,i,.,.,21µM*
COc1cccc(NC(=O)CN(C)S(=O)(=O)/C=C/c2ccccc2)c1,1%[9.24 µM],0%,i,6%,-5%,i
Cc1ccc(C#N)c(SCc2ccccc2[N+](=O)[O-])n1,2%,-9%,i,-7%,-8%,i
Cc1nn(C)c(C)c1NC(=O)COc1ccc(Cl)cc1Br,?,-27%,.,16µM*,-3%,.
Oc1c(C(Nc2ccccn2)c2cccnc2)cc(Cl)c2cccnc12 (centres undefined),?,?,?,23µM*,6.5µM*,i
CCN(CC(=O)Nc1ccc(NC(C)=O)cc1)C(=O)CCCSc1nc2ccccc2[nH]1,-5%,-2%,i,-1%,-348%,i
COc1cccc(NC(=O)N2CCN(c3nc(-c4cccc(OC)c4)cs3)CC2)c1,-3%,-27%,?,16%,?,16µM*
